Test results from PubChem BioAssay (EPA / NIEHS).
Records with an inconclusive call do not appear. Active and inactive are the calls of the source. How the source made its calls, unless noted: active means hit-call score of the fitted dose curve at least 0.9, where 1 is the maximum; inactive means score below 0.9.

Experiments:
[1] = biological target: Paired box protein Pax-6 (Homo sapiens) (UniProt P26367); assay: ATG_Pax6_CIS: Attagene CIS-FACTORIAL HepG2 Assay for human Paired Box 6 (PAX6) (AID 2282956); conditions: HepG2 CIS-FACTORIAL PAX6 reporter transcription, RNA readout; actives raise or lower the signal
Procedure, shortened: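 Readout: reporter transcript fluorescence after RT-PCR and capillary electrophoresis. Cells: HepG2, transiently transfected with cis-regulated MRTUs. Exposure 24 h. Gain or loss of signal fitted bidirectionally relative to DMSO.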

[2] = ATG_PXRE_CIS: Attagene CIS-FACTORIAL HepG2 Assay for human Pregnane X Receptor Element (PXRE) (AID 2282957); conditions: HepG2 Attagene CIS-FACTORIAL PXRE reporter, mRNA; actives raise or lower the signal
Procedure, shortened: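 Reporter transcripts under endogenous PXR-responsive cis-regulation quantified from total RNA of transfected HepG2 cells 24 h post-dosing, via RT-PCR with fluorescent primer extension and capillary electrophoresis. Gain or loss of signal fitted against DMSO baseline.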

[3] = ATG_PPRE_CIS: Attagene CIS-FACTORIAL HepG2 Assay for human Peroxisome Proliferator-activated Response Element (PPRE) (AID 2282958); conditions: HepG2 PPRE cis-element reporter, Attagene transcription factor profiling; actives raise or lower the signal
Procedure, shortened: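 PPRE activity in HepG2: transient cis-reporter transfection, 24 h compound incubation, reporter mRNA by RT-PCR and CE fluorescence; gain/loss fitted against DMSO.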

[4] = ATG_Sox_CIS: Attagene CIS-FACTORIAL HepG2 Assay for human SRY-box transcription factor (SOX) (AID 2282960); conditions: HepG2 Attagene cis-factorial SOX reporter, mRNA; actives raise or lower the signal
Procedure, shortened: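 HepG2, cis reporter units, 24 h exposure. Reporter mRNA: RT-PCR → FAM labelling → HpaI → CE fluorescence. Bidirectional fit vs DMSO.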

[5] = biological target: Transcription factor Sp1 (Homo sapiens) (UniProt P08047); assay: ATG_Sp1_CIS: Attagene CIS-FACTORIAL HepG2 Assay for human Specificity Protein 1 (Sp1) (AID 2282961); conditions: HepG2 Sp1 cis-reporter transcription, actives raise or lower the signal
Procedure, shortened: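 Liver-derived HepG2 cells, cis-element reporter library, 24 h treatment; RNA isolated, cDNA amplified with reporter-specific primers, FAM-labeled fragments sized on capillary analyzer. DMSO baseline, bidirectional curve fit.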

[6] = ATG_SREBP_CIS: Attagene CIS-FACTORIAL HepG2 Assay for human Sterol Regulatory Element Binding (SREBP) (AID 2282962); conditions: HepG2 Attagene cis-factorial SREBP reporter, mRNA; actives raise or lower the signal
Procedure, shortened: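 Readout: fluorescent reporter-transcript peaks resolved by capillary electrophoresis after RT-PCR. Cells were human HepG2 carrying transfected cis-promoter reporter constructs, dosed for 24 h. Gain or loss of signal was fitted against DMSO controls.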

[7] = biological target: Signal transducer and activator of transcription 3 (Homo sapiens) (UniProt P40763); assay: ATG_STAT3_CIS: Attagene CIS-FACTORIAL HepG2 Assay for human Signal Transducer and Activator of Transcription 3 (STAT3) (AID 2282963); conditions: HepG2, Attagene cis-factorial STAT3 reporter transcription; actives raise or lower the signal
Procedure, shortened: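 Fluorescence intensity of 6-FAM-labelled reporter fragments, separated by capillary electrophoresis after RT-PCR, gave the signal. Cells were HepG2 transfected with cis-element reporter units and treated 24 h; fitting was bidirectional relative to DMSO.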

[8] = ATG_TA_CIS: Attagene CIS-FACTORIAL HepG2 Assay for human TA Basal Promoter (AID 2282964); conditions: HepG2 Attagene CIS-factorial TA basal promoter reporter; actives raise or lower the signal
Procedure, shortened: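 Steps: transfect HepG2 with MRTUs; dose 24 h; isolate RNA, DNase-treat, reverse-transcribe; PCR and FAM-label reporter cDNA; digest with HpaI 2h at 37 C; run capillary electrophoresis. Activity fitted both directions against DMSO.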

[9] = ATG_TCF_b_cat_CIS: Attagene CIS-FACTORIAL HepG2 Assay for human T-Cell-Factor with beta-catenin (TCF/b-cat) (AID 2282965); conditions: HepG2 TCF/beta-catenin cis-reporter transcription, actives raise or lower the signal
Procedure, shortened: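 Cells of the HepG2 line carry transiently transfected reporter units whose promoters respond to endogenous factors. Twenty-four hours post-dosing, reporter mRNA induction is measured by fluorescent RT-PCR and capillary electrophoresis, with DMSO as baseline.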

[10] = ATG_TAL_CIS: Attagene CIS-FACTORIAL HepG2 Assay for human TAL Basal Promoter (AID 2282966); conditions: HepG2 Attagene cis-factorial TAL promoter reporter; actives raise or lower the signal;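 further: background control endpoint measuring basal TAL promoter reporter mRNA not a specific factor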
Procedure, shortened: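 Background-control endpoint: basal TAL promoter reporter transcripts in transiently transfected HepG2, measured 24 h after dosing. Read-out by RT-PCR with fluorescent primer extension and capillary electrophoresis; gain or loss of signal fitted relative to DMSO.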

[11] = ATG_TGFb_CIS: Attagene CIS-FACTORIAL HepG2 Assay for human Transforming Growth Factor (TGF) (AID 2282967); conditions: HepG2 Attagene CIS TGFb reporter, mRNA transcription; actives raise or lower the signal
Procedure, shortened: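 Cells were dosed for 24 hours, after which total RNA was reverse-transcribed and reporter sequences amplified, labeled and sized by capillary electrophoresis. Activity was fitted in both directions against DMSO.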

[12] = ATG_VDRE_CIS: Attagene CIS-FACTORIAL HepG2 Assay for human Vitamin D Receptor Element (VDRE) (AID 2282968); conditions: HepG2 VDRE cis-reporter transcription, actives raise or lower the signal
Procedure, shortened: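 Compounds were applied for 24 h to HepG2 cells transfected with promoter-regulated reporter units. Total RNA was reverse-transcribed, and reporter amplicons were fluorescently labelled and sized by capillary electrophoresis.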

[13] = biological target: X-box-binding protein 1 (Homo sapiens) (UniProt P17861); assay: ATG_Xbp1_CIS: Attagene CIS-FACTORIAL HepG2 Assay for human X-box Binding Protein 1 (XBP1) (AID 2282972); conditions: HepG2 XBP1 cis-element reporter, Attagene multiplex; actives raise or lower the signal
Procedure, shortened: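 Read-out: fluorescent reporter mRNA fragments resolved by capillary electrophoresis after RT-PCR. Human HepG2 liver cells carried transfected cis-promoter reporter units and were exposed to chemicals for 24 hours. Gain or loss of signal fitted relative to DMSO baseline.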

[14] = ATG_M_19_TRANS: Attagene TRANS-FACTORIAL HepG2 Assay for M19 Transcription Factor (Internal Marker) (AID 2282974; active means hit-call score of the fitted dose curve at least 0.9, where 1 is the maximum); conditions: HepG2 Attagene TRANS-FACTORIAL M19 internal marker reporter
Procedure, shortened: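 Transfected HepG2 (GAL4-UAS MRTUs), 24 h compound, TriZol RNA, DNase-treated RT, reporter PCR, FAM label, HpaI digest, CE fluorescence; gain vs DMSO.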

[15] = ATG_RORE_CIS: Attagene CIS-FACTORIAL HepG2 Assay for human RAR-related Orphan Receptor Element (RORE) (AID 2282959); conditions: HepG2 Attagene cis-factorial RORE reporter, mRNA; actives raise or lower the signal
Procedure, shortened: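 A 24-hour exposure of transfected HepG2 hepatoma cells precedes RNA isolation and reporter RT-PCR. Labeled products are digested with HpaI and resolved by capillary electrophoresis, with gain or loss of signal scored relative to DMSO.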

[16] = ATG_GAL4_TRANS: Attagene TRANS-FACTORIAL HepG2 Assay for GAL4 (Internal Marker) (AID 2282976; active means hit-call score of the fitted dose curve at least 0.9, where 1 is the maximum); conditions: HepG2 Attagene TRANS GAL4 internal marker reporter
Procedure, shortened: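 In transfected human HepG2 liver cells dosed 24 h, GAL4 reporter mRNA serves as a baseline marker. Detection by RT-PCR with fluorescent capillary electrophoresis, activity fitted upward relative to DMSO.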

[17] = biological target: Estrogen receptor (Homo sapiens) (UniProt P03372); assay: ATG_ERa_TRANS: Attagene TRANS-FACTORIAL HepG2 Assay for human Estrogen Receptor alpha (ERa) (AID 2282970; active means hit-call score of the fitted dose curve at least 0.9, where 1 is the maximum); conditions: HepG2 Attagene TRANS ERa GAL4 reporter, mRNA
Procedure, shortened: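 Reporter transcripts were measured 24 h after dosing by RT-PCR with fluorescent primer extension and capillary electrophoresis. The system is transiently transfected HepG2 expressing exogenous NR-Gal4 chimeras driving GAL4-UAS reporters; DMSO is the baseline.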

[18] = biological target: Nuclear receptor subfamily 1 group I member 3 (Homo sapiens) (UniProt Q14994); assay: ATG_CAR_TRANS: Attagene TRANS-FACTORIAL HepG2 Assay for human Constitutive Androstane Receptor (CAR) (AID 2282969; active means hit-call score of the fitted dose curve at least 0.9, where 1 is the maximum;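 further: activators raise reporter mRNA above DMSO so AC50 marks induction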); conditions: HepG2 Attagene TRANS-FACTORIAL CAR reporter
Procedure, shortened: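 Transiently transfected HepG2, multiplex TRANS reporters (CAR-Gal4 chimera driving GAL4-UAS reporter). 24 h dosing. Readout: reporter transcript by RT-PCR + capillary electrophoresis, fluorescence intensity; positive direction vs DMSO.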

[19] = biological target: Estrogen-related receptor gamma (Homo sapiens) (UniProt P62508); assay: ATG_ERRg_TRANS: Attagene TRANS-FACTORIAL HepG2 Assay for human Estrogen-Related Receptor gamma (ERRg) (AID 2282977; active means hit-call score of the fitted dose curve at least 0.9, where 1 is the maximum;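 further: hits increase reporter signal over DMSO so potencies reflect activators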); conditions: HepG2 Attagene TRANS reporter, ERRg transactivation
Procedure, shortened: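 Exogenous NR-Gal4 chimera activity measured as reporter transcript induction after 24 h in transiently transfected HepG2 cells. RNA reverse-transcribed, PCR-amplified, 6-FAM-labelled and resolved by capillary electrophoresis; increase over DMSO baseline.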

[20] = biological target: Steroid hormone receptor ERR1 (Homo sapiens) (UniProt P11474); assay: ATG_ERRa_TRANS: Attagene TRANS-FACTORIAL HepG2 Assay for human Estrogen-Related Receptor alpha (ERRa) (AID 2282971; active means hit-call score of the fitted dose curve at least 0.9, where 1 is the maximum); conditions: HepG2 Attagene TRANS reporter, ERRa transactivation
Procedure, shortened: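 Reporter transcripts from ERRa-Gal4 chimera activity measured in transiently transfected human HepG2 cells 24 hours after dosing, using RT-PCR with 6-FAM primer extension, HpaI digestion and capillary electrophoresis; DMSO is baseline.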

Measured: AC50

Chain of Estrogen-related receptor gamma (Homo sapiens) (P62508 whole entry, looked up, the tested form may be a part): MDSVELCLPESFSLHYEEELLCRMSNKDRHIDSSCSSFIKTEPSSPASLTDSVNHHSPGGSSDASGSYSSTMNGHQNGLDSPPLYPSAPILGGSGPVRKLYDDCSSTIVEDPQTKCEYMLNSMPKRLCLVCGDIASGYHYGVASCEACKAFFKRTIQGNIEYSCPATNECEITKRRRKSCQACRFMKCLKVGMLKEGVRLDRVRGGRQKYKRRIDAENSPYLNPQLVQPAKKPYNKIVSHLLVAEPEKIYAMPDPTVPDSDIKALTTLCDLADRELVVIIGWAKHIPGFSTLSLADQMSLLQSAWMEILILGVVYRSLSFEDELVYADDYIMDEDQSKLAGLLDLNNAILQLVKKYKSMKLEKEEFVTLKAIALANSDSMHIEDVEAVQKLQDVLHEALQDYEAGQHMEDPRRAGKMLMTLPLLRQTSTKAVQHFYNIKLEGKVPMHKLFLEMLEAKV
Chain of Paired box protein Pax-6 (Homo sapiens) (P26367 whole entry, looked up): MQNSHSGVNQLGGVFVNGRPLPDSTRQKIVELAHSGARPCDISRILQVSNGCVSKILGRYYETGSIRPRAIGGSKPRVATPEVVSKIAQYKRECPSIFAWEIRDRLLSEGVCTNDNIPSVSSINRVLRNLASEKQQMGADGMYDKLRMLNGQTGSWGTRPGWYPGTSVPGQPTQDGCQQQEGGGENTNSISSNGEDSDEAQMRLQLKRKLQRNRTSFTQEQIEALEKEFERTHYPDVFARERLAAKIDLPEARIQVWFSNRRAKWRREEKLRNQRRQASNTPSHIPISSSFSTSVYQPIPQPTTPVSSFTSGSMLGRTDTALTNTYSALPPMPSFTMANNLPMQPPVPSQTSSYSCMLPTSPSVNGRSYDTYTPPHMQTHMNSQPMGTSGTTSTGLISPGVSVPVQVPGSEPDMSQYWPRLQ
Chain of Transcription factor Sp1 (Homo sapiens) (P08047 whole entry, looked up, the tested form may be a part): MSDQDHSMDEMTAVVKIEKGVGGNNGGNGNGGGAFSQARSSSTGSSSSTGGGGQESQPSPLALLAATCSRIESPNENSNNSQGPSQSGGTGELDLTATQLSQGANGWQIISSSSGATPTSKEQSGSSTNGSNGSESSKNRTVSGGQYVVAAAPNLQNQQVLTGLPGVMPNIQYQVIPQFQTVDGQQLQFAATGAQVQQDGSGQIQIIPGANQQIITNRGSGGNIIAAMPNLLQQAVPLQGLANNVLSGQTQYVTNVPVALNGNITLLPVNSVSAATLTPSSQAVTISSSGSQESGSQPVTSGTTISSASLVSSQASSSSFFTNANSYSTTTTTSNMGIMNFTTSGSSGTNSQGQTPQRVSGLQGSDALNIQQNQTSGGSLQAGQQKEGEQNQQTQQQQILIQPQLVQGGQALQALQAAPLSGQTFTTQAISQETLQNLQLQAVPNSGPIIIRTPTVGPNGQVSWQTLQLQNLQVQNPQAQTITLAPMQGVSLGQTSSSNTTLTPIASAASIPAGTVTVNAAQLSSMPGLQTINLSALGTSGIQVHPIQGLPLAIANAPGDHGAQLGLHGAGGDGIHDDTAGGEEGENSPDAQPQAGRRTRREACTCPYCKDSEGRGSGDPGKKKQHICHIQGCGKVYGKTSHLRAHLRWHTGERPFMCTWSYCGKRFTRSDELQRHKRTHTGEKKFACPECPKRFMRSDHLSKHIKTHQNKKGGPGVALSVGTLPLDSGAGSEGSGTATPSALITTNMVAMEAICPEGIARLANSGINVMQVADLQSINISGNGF
Chain of Nuclear receptor subfamily 1 group I member 3 (Homo sapiens) (Q14994 whole entry, looked up, the tested form may be a part): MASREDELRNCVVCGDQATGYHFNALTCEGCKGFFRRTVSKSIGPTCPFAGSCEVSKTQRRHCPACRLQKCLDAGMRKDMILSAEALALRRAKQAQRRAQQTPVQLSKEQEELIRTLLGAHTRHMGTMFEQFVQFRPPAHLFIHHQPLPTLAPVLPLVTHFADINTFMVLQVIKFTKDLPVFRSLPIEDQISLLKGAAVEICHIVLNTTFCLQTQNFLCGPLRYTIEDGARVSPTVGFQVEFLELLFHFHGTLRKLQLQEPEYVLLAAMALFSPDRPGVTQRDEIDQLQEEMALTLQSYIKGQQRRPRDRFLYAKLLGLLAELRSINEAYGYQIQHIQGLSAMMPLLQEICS
Chain of Estrogen receptor (Homo sapiens) (P03372 whole entry, looked up, the tested form may be a part): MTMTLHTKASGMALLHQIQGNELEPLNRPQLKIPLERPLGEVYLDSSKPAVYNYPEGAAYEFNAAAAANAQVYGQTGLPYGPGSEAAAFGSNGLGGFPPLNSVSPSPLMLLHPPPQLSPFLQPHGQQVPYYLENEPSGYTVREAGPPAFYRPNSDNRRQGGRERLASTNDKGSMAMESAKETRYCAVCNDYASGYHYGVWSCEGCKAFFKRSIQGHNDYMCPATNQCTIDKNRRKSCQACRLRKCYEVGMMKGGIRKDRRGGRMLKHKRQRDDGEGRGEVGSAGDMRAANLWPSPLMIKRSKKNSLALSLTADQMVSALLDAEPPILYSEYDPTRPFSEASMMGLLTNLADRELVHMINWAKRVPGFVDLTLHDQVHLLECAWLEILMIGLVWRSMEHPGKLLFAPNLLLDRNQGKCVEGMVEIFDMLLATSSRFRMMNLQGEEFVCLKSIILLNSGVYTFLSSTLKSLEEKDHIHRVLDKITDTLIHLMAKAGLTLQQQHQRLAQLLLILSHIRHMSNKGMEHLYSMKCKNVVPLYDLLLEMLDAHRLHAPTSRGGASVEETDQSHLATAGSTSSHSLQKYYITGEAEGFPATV
Chain of Signal transducer and activator of transcription 3 (Homo sapiens) (P40763 whole entry, looked up, the tested form may be a part): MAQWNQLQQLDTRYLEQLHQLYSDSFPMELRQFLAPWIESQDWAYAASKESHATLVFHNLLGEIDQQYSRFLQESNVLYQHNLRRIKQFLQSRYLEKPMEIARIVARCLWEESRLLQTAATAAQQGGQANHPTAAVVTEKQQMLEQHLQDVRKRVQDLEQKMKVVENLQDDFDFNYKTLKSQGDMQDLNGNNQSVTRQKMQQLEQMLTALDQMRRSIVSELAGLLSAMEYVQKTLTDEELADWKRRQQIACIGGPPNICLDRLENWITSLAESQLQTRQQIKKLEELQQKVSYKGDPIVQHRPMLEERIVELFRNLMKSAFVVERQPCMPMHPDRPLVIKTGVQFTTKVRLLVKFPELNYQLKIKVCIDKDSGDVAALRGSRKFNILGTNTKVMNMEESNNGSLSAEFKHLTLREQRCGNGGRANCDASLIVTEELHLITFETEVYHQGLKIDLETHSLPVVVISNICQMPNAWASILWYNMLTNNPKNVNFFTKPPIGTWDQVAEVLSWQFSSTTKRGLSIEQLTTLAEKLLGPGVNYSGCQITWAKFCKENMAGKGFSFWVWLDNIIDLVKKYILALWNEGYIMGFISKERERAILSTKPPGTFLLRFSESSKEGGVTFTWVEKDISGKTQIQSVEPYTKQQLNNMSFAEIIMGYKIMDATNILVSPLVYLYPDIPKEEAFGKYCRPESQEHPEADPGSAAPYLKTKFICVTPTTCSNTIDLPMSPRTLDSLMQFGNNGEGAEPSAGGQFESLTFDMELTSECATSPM
Chain of X-box-binding protein 1 (Homo sapiens) (P17861 whole entry, looked up, the tested form may be a part): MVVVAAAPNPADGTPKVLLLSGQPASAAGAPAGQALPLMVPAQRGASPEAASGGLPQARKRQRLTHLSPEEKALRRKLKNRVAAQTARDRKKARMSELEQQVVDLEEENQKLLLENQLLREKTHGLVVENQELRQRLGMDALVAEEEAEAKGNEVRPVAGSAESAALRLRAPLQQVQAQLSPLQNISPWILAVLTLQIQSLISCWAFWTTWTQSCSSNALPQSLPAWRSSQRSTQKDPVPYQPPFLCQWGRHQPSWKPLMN
Chain of Steroid hormone receptor ERR1 (Homo sapiens) (P11474 whole entry, looked up, the tested form may be a part): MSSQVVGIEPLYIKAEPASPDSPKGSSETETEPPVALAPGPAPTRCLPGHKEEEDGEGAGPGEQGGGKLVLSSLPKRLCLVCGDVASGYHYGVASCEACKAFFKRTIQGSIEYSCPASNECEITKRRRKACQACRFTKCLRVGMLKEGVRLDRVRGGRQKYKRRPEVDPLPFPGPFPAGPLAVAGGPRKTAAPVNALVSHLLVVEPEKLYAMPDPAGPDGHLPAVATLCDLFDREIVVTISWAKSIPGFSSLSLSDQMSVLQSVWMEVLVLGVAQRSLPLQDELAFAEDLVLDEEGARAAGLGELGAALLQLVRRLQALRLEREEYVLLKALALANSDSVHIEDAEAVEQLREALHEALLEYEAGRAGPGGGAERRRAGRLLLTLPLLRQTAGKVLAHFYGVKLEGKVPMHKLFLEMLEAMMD

Cc1ccc(N)c([N+](=O)[O-])c1
not listed: [15] | [16] | [17] | [18] | [19] | [20]
inactive: all other assays above

COC(F)(F)C(F)(C(F)(F)F)C(F)(F)F
not listed: [5] | [14] | [17] | [18] | [19] | [20]
inactive: all other assays above

Cc1ccc2oc(=O)ccc2c1
not listed: [15] | [18] | [19] | [20]
inactive: all other assays above

O=c1n(CCO)c(=O)n(CCO)c(=O)n1CCO
not listed: [15] | [17] | [19] | [20]
inactive: all other assays above

CCCCOCCOC(=O)COc1nc(Cl)c(Cl)cc1Cl
not listed: [15] | [16] | [18] | [19] | [20]
inactive: all other assays above

COCCOCCOCCOCCOC
not listed: [5] | [14] | [17] | [18] | [19] | [20]
inactive: all other assays above

CCC(C)OC(=O)c1ccc(O)cc1 (stereo not drawn)
active: [2] 27.8 µM | [3] 100 µM | [12] 62.7 µM | [17] 0.75 µM
not listed: [14] | [15] | [16] | [20]
inactive: all other assays above

O=C(O)CCCC[C@@H]1SC[C@@H]2NC(=O)N[C@@H]21
not listed: [6] | [7] | [14] | [16] | [20]
inactive: all other assays above

CCCCCCCCc1ccc(Nc2ccc(CCCCCCCC)cc2)cc1
active: [2] 6.3 µM | [12] 19.8 µM
not listed: [14] | [15] | [16] | [18]
inactive: all other assays above

CCCCCCCC[N+](C)(CCCCCCCC)CCCCCCCC
not listed: [5] | [7] | [11] | [12] | [16] | [18] | [19] | [20]
inactive: all other assays above

CN1C(=O)N(C)C(O)C1O (stereo not drawn)
not listed: [15] | [19] | [20]
inactive: all other assays above

CC(=O)Oc1ccc(C(C)=O)cc1
not listed: [5] | [16] | [19] | [20]
inactive: all other assays above

CCCCC(CC)COC(=O)c1ccccc1 (stereo not drawn)
active: [2] 27.6 µM | [17] 34.6 µM
not listed: [15] | [16] | [19] | [20]
inactive: all other assays above

C=CC(=O)NC(C)(C)CS(=O)(=O)O
not listed: [15] | [17] | [19] | [20]
inactive: all other assays above

CCCCCCCCCCc1ccccc1
not listed: [14] | [15] | [18] | [20]
inactive: all other assays above

CC(=O)Oc1ccc(C)cc1
not listed: [5] | [12] | [17] | [18] | [19] | [20]
inactive: all other assays above
